Assay outcomes: PubChem BioAssay, The Scripps Research Institute Molecular Screening Center
FBW7 act: human FBW7 E3 ligase activation, primary screen. normalized activity (activation), % at 26.1 µM. Q969H0. AlphaScreen FBW7–phospho-cyclin E peptide binding, activator screen. AID 1259310. 650,000 tested, 0.13% active; in the data active = normalized activity above about 1.9%;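 note: purified mutant Fbw7 with reduced substrate affinity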
GPR151 activ: activators of human GPR151. 650,000 tested, 1% active. PathHunter beta-arrestin GPR151 cells, luminescence. AID 1508602. activation, % at 11.2 µM. Q8TDV0; in the data active = activation above about 4.9%;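 note: 0% = median of compound wells and 100% = cells with positive control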
Target sequence (Q8TDV0 whole entry, looked up): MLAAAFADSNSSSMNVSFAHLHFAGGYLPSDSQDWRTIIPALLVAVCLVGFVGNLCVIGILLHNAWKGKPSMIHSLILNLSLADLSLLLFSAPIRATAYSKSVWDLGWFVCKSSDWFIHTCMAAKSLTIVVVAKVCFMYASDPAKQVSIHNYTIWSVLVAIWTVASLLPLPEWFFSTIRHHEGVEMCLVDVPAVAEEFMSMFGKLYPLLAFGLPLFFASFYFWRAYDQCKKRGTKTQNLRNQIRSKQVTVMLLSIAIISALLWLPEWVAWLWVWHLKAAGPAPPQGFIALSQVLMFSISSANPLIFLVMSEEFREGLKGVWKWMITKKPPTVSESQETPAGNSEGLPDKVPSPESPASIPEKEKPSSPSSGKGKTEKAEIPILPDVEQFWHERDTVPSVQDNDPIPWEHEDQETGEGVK
MITF inh: inhibitors of human MITF. 650,000 tested, 0.91% active. AID 1259374. inhibition, % at 2.6 µM. O75030. AlphaScreen MITF homodimerization, bead proximity signal; in the data active = inhibition above about 50%;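 note: 0% = vehicle wells with protein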
TEAD-YAP block: TEAD-YAP interaction inhibition. HEK-TIYL cells, TEAD-Gal4/YAP UAS-luciferase luminescence. inhibition, % at 9.12 µM. 640,000 tested, 1.4% active. AID 1259422; in the data active = inhibition above about 32%;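 note: 0% = median of test compound wells and 100% = reference inhibitor wells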
An asterisk follows results filed as active. An excerpt weighted towards active compounds, which were near 3.5% of everything screened.

SMILES | FBW7 act | GPR151 activ | MITF inh | TEAD-YAP block
CC(C)C(=O)NCC1CCC2(CCN(Cc3ccc(C#CC(C)(C)O)cc3)CC2)O1 (centres undefined) | 0 | 0 | -5 | 51*
CCOC(=O)c1ccccc1NC(=O)c1cccc(Br)c1 | 0 | 2 | -6 | 3
COc1cccc(/C=N/NC(=O)c2cncc(Br)c2)c1O | 0 | -5 | 90* | 80*
CCC(=O)N1CCc2ccc(NC(=O)c3c(F)cccc3F)cc2C1 | 0 | -1 | 18 | 33*
COc1ccc(OC)c(N2C(=O)[C@@H]3C[C@H]2CN3C(=O)c2cccc3c(C)c(C)[nH]c23)c1 | 0 | 0 | 9 | -6
COc1cccc2c1OC(c1ccccc1Cl)N1N=C(c3ccc(C)o3)CC21 (centres undefined) | 0 | -1 | 3 | 44*
CCC[C@@H]1NC(=O)[C@@H]2C[C@H](NC(=O)Nc3cccc(Cl)c3)CN2C1=O | 0 | 0 | 11 | 0
CC(C)CS(=O)(=O)C1=NSC2=NC(=O)/C(=C\c3ccc([N+](=O)[O-])o3)C(=N)N21 | 0 | 0 | 66* | 0
CCOc1ccc(/C=C/C(O)=C2/C(=O)NC3(C)CC2c2ccccc2O3)cc1OC (centres undefined) | 0 | -1 | -14 | 49*
Cc1cc(/C=N/NC(N)=S)c(O)c(/C=N/NC(N)=S)c1 | -1 | 0 | 82* | 0
CCN(c1ccccc1)S(=O)(=O)c1ccc(F)c(C(=O)Nc2ccc(Cl)cc2Cl)c1 | 0 | 1 | -7 | -1
COC(=O)c1c(NC2=NS(=O)(=O)c3ccccc32)sc2c1CCC2 | 0 | 1 | -10 | 1
COc1ccccc1CCNS(=O)(=O)c1cn(C)c(=O)n(C)c1=O | 0 | 3 | -4 | 6
CCOc1ccc2c(c1)/C(=C1/SC(C(C)=O)=C(c3ccccc3)S1)C(=S)C(C)(C)N2 | 0 | -1 | 7 | 4
CCc1ccccc1NC(=O)c1cccn(OCc2cccc(C)c2)c1=O | 0 | 1 | -7 | 2
O=C1CCCN1CCCNc1nc(Nc2ccccn2)nc2c1ncn2-c1ccsc1 | 0 | 2 | -12 | 53*
Cc1cc(O)ccc1NC(=O)c1ccccc1 | 0 | -1 | -8 | 3
Cc1cnc(Nc2ccc(-n3ccnc3)cc2)nc1Nc1ccc2c(c1)OCO2 | 0 | -2 | 2 | 60*
COc1ccc(NC(=O)c2cccc3ccccc23)cc1 | 0 | -1 | -3 | -4
COc1cc(Nc2nccn3c(-c4ccc(F)cc4)cnc23)cc(OC)c1OC | 0 | 0 | 3 | 51*
Cc1nc(C)n(-c2ccc(Nc3nccc(-c4cccc(-n5cncn5)c4)n3)cc2)n1 | 0 | 0 | 9 | 45*
O=C(c1ccccc1)N1CCN(c2nc(-c3ccccc3)c3cc(Cl)ccc3n2)CC1 | 1.9* | 0 | 17 | 2
COc1ccc(Nc2cc(C)nc(-n3nc(C)cc3C)n2)c(OC)c1 | -1 | -1 | -7 | 66*
COc1ccc(OC)c(NC(=O)c2c(NCc3ccc(C)o3)sc3c2CCCC3)c1 | 0 | 3 | 3 | 4
Cc1ccc(NC(=O)COc2ncnc3ccc(Br)cc23)cc1[N+](=O)[O-] | 0 | 3 | 11 | 1
SMILES | FBW7 act | GPR151 activ | MITF inh | TEAD-YAP block
CCNC(=O)c1cc2c(=O)n3cccc(C)c3nc2n(Cc2ccco2)c1=N | 0 | -2 | 31 | 58*
Cc1ccc(S(=O)(=O)N2CCN(c3nnnn3-c3ccccc3)CC2)cc1Cl | 2.2* | 1 | -9 | -2
CC(=O)c1ccc(NC(=O)COc2ccccc2C(C)(C)C)cc1 | 0 | 0 | -2 | -27
CC(NC(=O)C1(c2ccc(Cl)cc2)CC1)c1nc(-c2cccnc2)n[nH]1 (centres undefined) | 0 | -1 | -11 | 9
CCOC(=O)c1cc2ccccc2[nH]c1=O | 2 | -1 | -1 | 0
O=C(Nc1nccs1)c1cc([N+](=O)[O-])ccc1Cl | 0 | -1 | 7 | 45*
COc1ccc(C(=O)Nn2c(SCC(=O)NCC3CCCO3)nc3ccccc3c2=O)cc1 (centres undefined) | 0 | -1 | -4 | 84*
Cc1c(Cc2ccc3c(c2)OCO3)sc(NC(=O)c2ccc([N+](=O)[O-])o2)c1C#N | 0 | 2 | -3 | 4
CCC1CN(CC(=O)NCCN2CCOCC2)Cc2cc(OC)ccc2O1 (centres undefined) | 0 | 2 | 14 | 5
CCN(CC)c1ccc2cc(-c3nc(C)cs3)c(=O)oc2c1 | 3.4* | -4 | -23 | 94*
CCn1c(/C=C2/C(=O)Nc3ccccc32)nc2ccccc2c1=O | 0 | 2 | 3 | 5
O=C(C=Nc1ccccc1[N+](=O)[O-])Nc1ccco1 | 0 | 2 | 0 | -1
O=C(O)/C=C/C(=O)Nc1ccc(Sc2ccc([N+](=O)[O-])cc2)cc1 | 0 | 3 | 0 | -7
COc1ccccc1C(=O)N/N=C/c1cc([N+](=O)[O-])cc(OC)c1O | 1 | -1 | -10 | -21
COc1ccc2c(Cn3cnc4cc([N+](=O)[O-])ccc4c3=O)cc(=O)oc2c1 | 0 | 0 | 0 | 64*
O=C1CCCN1CCCNc1nc(N2CCCC2CO)nc2c1ncn2-c1ccccc1 (centres undefined) | 0 | 0 | 5 | 47*
COc1cc(CN2CCC(N3CCOCC3)CC2)cc(OC)c1OC | 1 | 0 | 24 | -2
CCNc1cc(C)nc(Nc2ccc(NC(=O)c3cc(OC)c(OC)c(OC)c3)cc2)n1 | 0 | -1 | 12 | 77*
COc1ccccc1NC(=O)CN1CCN(CC(=O)Nc2ccccc2OC)CC1 | 0 | -2 | -29 | 0
Fc1ccc(-c2csc3ncnc(NCCc4cccs4)c23)cc1 | 0 | 2 | 4 | 43*
COc1ccc(CCNc2cc(N3CCCCC3)ccc2[N+](=O)[O-])cc1OC | 0 | 0 | 8 | 39*
COc1ccccc1-c1nnc(NC(=O)Cc2ccc(C)cc2C)o1 | -1 | -1 | 8 | -2
CCOc1ccccc1OCC(=O)N/N=C/c1ccccc1O | -2 | 0 | -6 | 59*
COc1nc(NCC(C)C)nc(Oc2ccc(=O)n(-c3ccccc3)n2)n1 | 2.4* | 0 | 3 | 5
O=C(NCc1n[nH]c(=O)c2ccccc12)c1cccc(Cl)c1 | 0 | -1 | 3 | -1
SMILES | FBW7 act | GPR151 activ | MITF inh | TEAD-YAP block
CC(=O)c1ccc(NC(=O)CSc2ccc(F)cc2)cc1 | 0 | 0 | 0 | -35
CC(C)[C@H](NS(=O)(=O)c1cccc(Cl)c1)C(=O)OCC(=O)NC(N)=O | 0 | 1 | -10 | 6
CCOc1ccc(C(=O)Nc2sc(C)c(C)c2C#N)cc1 | 0 | -1 | 14 | -5
O=C1C2C(c3ccccc3)OC3(C(=O)c4ccccc4C3=O)C2C(=O)N1c1ccccc1 (centres undefined) | 0 | 0 | -5 | -1
Cc1nc2cc(-c3nc4ccccc4s3)ccc2n1-c1ccccc1 | 0 | 2 | -13 | 59*
COc1ccc(CCNC(=O)c2cccc(-c3ccc(C(N)=O)cc3)c2)cc1 | 0 | 0 | 2 | 1
Cc1cc(OCC(=O)Nc2ccc(C(=O)OC3CCCCC3)cc2)ccc1Cl | 0 | 2 | 18 | 84*
CCN(CC)c1ccc(/C=N/NC(=O)c2nnn(-c3nonc3N)c2CN(C)C)c(O)c1 | 0 | 0 | -8 | 13
